Measured potencies and affinities stand elsewhere. Calls of active or inactive are those of the source.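 Rule for the calls: active = compounds whose fitted half-maximal cell-killing dose is at most twice the top tested dose; inconclusive = flat curve with 30 to 70 percent signal loss, or poor fit; inactive = the rest.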
Experiment: kidney cell line viability loss – HEK293T, luminescence plate reader, powder samples, set 4, cytotoxicity control, dose response (AID 651863)
Settings: CellTiter-Glo ATP luminescence, 48 h; series mostly up to 26 µM; activity change, negative = cytotoxicity: at the top concentration

| Compound | activity change, negative = cytotoxicity | outcome |
| --- | --- | --- |
| NC(=O)c1ccccc1C(=O)NC[C@@H]1c2ccccc2CCN1C(=O)[C@@H]1CCCC[C@@H]1C(=O)O | 0.45% (inactive) | – |
| O=C1c2ccccc2C(=O)N1CC1=NCCc2ccccc21 | 10.7% (inactive) | – |
| CCOC(=O)C(C(=O)OCC)c1cc(CN2C(=O)c3ccccc3C2=O)c2ccccc2n1 | -6.23% (inactive) | – |
| NC(=O)[C@H]1CCCC[C@H]1C(=O)N1CCc2ccccc2[C@H]1CN1C(=O)c2ccccc2C1=O | 2.88% (inactive) | – |
| COC(=O)C1CCCCC1C(=O)N1CCc2ccccc2C1CN1C(=O)c2ccccc2C1=O (centres undefined) | 22.2% (inactive) | – |
| Cc1cc(C)c(S(=O)(=O)Nc2cc(C(C(=O)OC(C)C)C(=O)C(F)(F)F)c(O)c3ccccc23)c(C)c1 (centres undefined) | -5.11% (inactive) | – |
| O=C(O)[C@H]1CCCC[C@H]1C(=O)N1CCC2=C(CCCC2)C1CN1C(=O)c2ccccc2C1=O (some centres undefined) | – | inactive |
| O=C1c2ccccc2C(=O)N1C[C@@H]1c2ccccc2CCN1C(=O)C1CCCCC1 | 13.3% (inactive) | – |
| O=C(O)[C@H]1C2C=CC(C2)[C@H]1C(=O)N1CCc2ccccc2C1CN1C(=O)c2ccccc2C1=O (some centres undefined) | -5.44% (inactive) | – |
| O=C(O)C1CCCCC1C(=O)N1CCCCC1CN1C(=O)c2ccccc2C1=O (centres undefined) | -1.47% (inactive) | – |
| Cc1cc(C)c(S(=O)(=O)Nc2nc(C(C(=O)OC(C)C)C(=O)C(F)(F)F)nc3ccccc23)c(C)c1 (centres undefined) | 7.01% (inactive) | – |
| Cc1ccc(S(=O)(=O)NNc2nc(N3CC(O)CC3C(=O)O)nc3ccccc23)cc1 (centres undefined) | 2.02% (inactive) | – |
| O=C(O)[C@H]1CCCC[C@H]1C(=O)N1CCc2ccccc2C1 (racemic) | 24.1% (inactive) | – |
| O=C(O)[C@H]1CCCC[C@H]1C(=O)N1CCc2ccccc2C1CCN1C(=O)c2ccccc2C1=O (some centres undefined) | – | inactive |
